# Test results as given in PubChem BioAssay (Tox21).
# Where “and” joins values, the source holds several entries; their conditions need not be identical. Equal values may be shown once. Unmarked numbers belong to inactive results. Results filed as inconclusive are left out. Entries that show only a call come without a potency. Calls of active or inactive are those of the source. Calls come from the whole dose curve; as a rule, active = well fitted curve in the direction sought with a large enough effect in the repeat runs; inconclusive = weak or mixed curves; inactive = no such curve, though single readings can be large; an effect the other way counts as inactive or inconclusive.
# What was measured:
# [1] = qHTS RealTime-Glo MT Cell Viability Assay in HEK293 cells - 16 hour (AID 1224872); note: nearly all actives have a fitted effect of over 50% in size; note: potency is the fitted concentration of half-maximal effect; for activity change, negative = cytotoxicity: top concentration of the series differs between compounds
# Summary of the method: (§1)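 Viability tracked continuously by luminescence as live cells reduce a prosubstrate for NanoLuc; HEK293 cells preincubated 5 h, compound-treated at 37 C, and read at 0, 8, 16, 24, 32 and 40 h.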
# [2] = qHTS RealTime-Glo MT Cell Viability Assay in HepG2 cells - 8 hour (AID 1224873); note: nearly all actives have a fitted effect of over 55% in size; note: potency is the fitted concentration of half-maximal effect
# Summary of the method: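 Real-time viability: cells seeded at 600 per well together with NanoLuc and cell-permeant prosubstrate, compounds added after 5 h incubation. Luminescence tracked at 0, 8, 16, 24, 32 and 40 h of exposure.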
# [3] = qHTS RealTime-Glo MT Cell Viability Assay in HEK293 cells - 40 hour (AID 1224874); conditions: RealTime-Glo luminescence; max response: hits give low values; note: nearly all actives have a fitted effect of over 50% in size; note: potency is the fitted concentration of half-maximal effect
# Summary of the method: (§2)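 600 cells/well were plated with the nonlytic NanoLuc/prosubstrate reagent, pre-incubated 5 h, then given 23 nL of compound in DMSO. Incubation at 37 C for 40 h, with luminescence from viable-cell-reduced substrate read repeatedly from 0 h.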
# [4] = A CellTox Green Cytotoxicity Assay to monitor cytotoxicity in HEK293 cells - 24 hour (AID 1224875); note: nearly all actives have a fitted effect of over 45% in size; note: potency is the fitted concentration of half-maximal effect; for activity change: series mostly up to about 77 µM
# Summary of the method: (§3)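 HEK293 cells, 600/well, were preincubated 5 hours and then exposed to compounds at 37 C for up to 40 hours. A cell-impermeant cyanine dye staining dead-cell DNA was read by fluorescence at 0, 8, 16, 24, 32 and 40 h time points.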
# [5] = A CellTox Green Cytotoxicity Assay to monitor cytotoxicity in HepG2 cells - 16 hour (AID 1224876); note: nearly all actives have a fitted effect of over 45% in size; note: potency is the fitted concentration of half-maximal effect
# Summary of the method: (§4)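 HepG2 cells, 600/well, preincubated 5 h with CellTox Green dye, then exposed to Tox21 compounds in DMSO at 37 C for up to 40 h. Dead-cell DNA fluorescence read at the indicated time point.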
# [6] = qHTS RealTime-Glo MT Cell Viability Assay in HepG2 cells - 32 hour (AID 1224877); note: nearly all actives have a fitted effect of over 55% in size; note: potency is the fitted concentration of half-maximal effect
# Summary of the method: (§5)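 Viability was tracked continuously by NanoLuc luminescence from prosubstrate reduced by living HepG2 cells, at successive time points over 40 h of compound exposure. Cells with reagent were preincubated 5 h at 37 °C before compound addition.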
# [7] = A CellTox Green Cytotoxicity Assay to monitor cytotoxicity in HepG2 cells - 24 hour (AID 1224878); note: nearly all actives have a fitted effect of over 45% in size; note: potency is the fitted concentration of half-maximal effect
# Summary of the method: as §4
# [8] = A CellTox Green Cytotoxicity Assay to monitor cytotoxicity in HepG2 cells - 40 hour (AID 1224879); note: nearly all actives have a fitted effect of over 40% in size; note: potency is the fitted concentration of half-maximal effect
# Summary of the method: as §4
# [9] = qHTS RealTime-Glo MT Cell Viability Assay in HEK293 cells - 0 hour (AID 1224880); note: top concentration of the series differs between compounds; nearly all actives have a fitted effect of over 45% in size
# Summary of the method: as §2
# [10] = A CellTox Green Cytotoxicity Assay to monitor cytotoxicity in HEK293 cells - 32 hour (AID 1224881); note: nearly all actives have a fitted effect of over 40% in size; note: potency is the fitted concentration of half-maximal effect
# Summary of the method: as §3
# [11] = A CellTox Green Cytotoxicity Assay to monitor cytotoxicity in HepG2 cells - 0 hour (AID 1224882); note: nearly all actives have a fitted effect of over 35% in size
# Summary of the method: as §4
# [12] = A CellTox Green Cytotoxicity Assay to monitor cytotoxicity in HepG2 cells - 32 hour (AID 1224883); note: nearly all actives have a fitted effect of over 50% in size; note: potency is the fitted concentration of half-maximal effect
# Summary of the method: as §4
# [13] = qHTS RealTime-Glo MT Cell Viability Assay in HepG2 cells - 16 hour (AID 1224885); note: nearly all actives have a fitted effect of over 50% in size; note: potency is the fitted concentration of half-maximal effect
# Summary of the method: as §5
# [14] = qHTS RealTime-Glo MT Cell Viability Assay in HEK293 cells - 24 hour (AID 1224886); note: nearly all actives have a fitted effect of over 50% in size; note: potency is the fitted concentration of half-maximal effect; for activity change, negative = cytotoxicity: top concentration of the series differs between compounds
# Summary of the method: as §1
# [15] = qHTS RealTime-Glo MT Cell Viability Assay in HEK293 cells - 8 hour (AID 1224887); note: nearly all actives have a fitted effect of over 50% in size; note: potency is the fitted concentration of half-maximal effect; for activity change, negative = cytotoxicity: top concentration of the series differs between compounds
# Summary of the method: as §2
# [16] = A CellTox Green Cytotoxicity Assay to monitor cytotoxicity in HEK293 cells - 16 hour (AID 1224888); note: nearly all actives have a fitted effect of over 35% in size; note: potency is the fitted concentration of half-maximal effect
# Summary of the method: as §3
# [17] = qHTS RealTime-Glo MT Cell Viability Assay in HepG2 cells - 0 hour (AID 1224889); note: nearly all actives have a fitted effect of over 50% in size
# Summary of the method: as §5
# [18] = A CellTox Green Cytotoxicity Assay to monitor cytotoxicity in HepG2 cells - 8 hour (AID 1224890); note: nearly all actives have a fitted effect of over 45% in size; note: potency is the fitted concentration of half-maximal effect
# Summary of the method: as §4
# [19] = qHTS assay to identify small molecule antagonists of the estrogen receptor alpha (ER-alpha) signaling pathway using the BG1 cell line in the presence of 0.1 nM 17-beta-estradiol - cell viability counter screen (AID 1259241); note: nearly all actives have a fitted effect of over 40% in size; note: potency is the fitted concentration of half-maximal effect
# Summary of the method: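 In this screen, hormone-deprived VM7Luc4E2 cells were seeded at 4,000 per well, dosed with compound and 0.1 nM estradiol final, and incubated 22 hr at 37C and 5% CO2; fluorogenic live-cell protease signal reported viability.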
# [20] = A CellTox Green Cytotoxicity Assay to monitor cytotoxicity in HEK293 cells - 8 hour (AID 1224884); note: nearly all actives have a fitted effect of over 35% in size; note: potency is the fitted concentration of half-maximal effect
# Summary of the method: as §3
structure (smiles),measurement,setting,value
CCC(=O)CC(C)CC (configuration not stated),"activity change, negative = cytotoxicity",[1],5.55% [at 0.29 µM]
same,"viability change, negative = cytotoxic",[2],1.82% [at 0.29 µM]
same,max response,[3],3.72%
same,activity change,[4],"8.11% [at 0.29 µM, hits give high values]"
same,cytotoxicity increase,[5],5.23% [at 0.29 µM]
same,"activity change, negative = cytotoxic",[6],-0.929% [at 0.29 µM]
same,cytotoxicity,[7],8.2% [at 0.29 µM]
same,cytotoxicity increase,[8],5.43% [at 0.29 µM]
same,"activity change, negative = cytotoxicity",[9],6.1% [at 0.29 µM]
same,cytotoxicity increase,[10],9.56% [at 0.29 µM]
same,cytotoxicity,[11],11.3% [at 0.29 µM]
same,cytotoxicity increase,[12],8.4% [at 0.29 µM]
same,"activity change, negative = cytotoxic",[13],0.759% [at 0.29 µM]
same,"activity change, negative = cytotoxicity",[14],-3.03% [at 0.29 µM]
same,"activity change, negative = cytotoxicity",[15],3.45% [at 0.29 µM]
same,activity change,[16],"10.7% [at 0.29 µM, hits give high values]"
same,"activity change, negative = cytotoxicity",[17],5.37% [at 0.29 µM]
same,cytotoxicity increase,[18],2.33% [at 0.29 µM]
same,"activity change, negative = cytotoxicity",[19],-17.1% [at 0.349 µM]
CN1[C@@H]2CC[C@@H]1CC(OC(=O)C(CO)c1ccccc1)C2 (some centres not stated),Potency,[1],inactive
same,Potency,[2],inactive
same,max response,[3],-6.75%
same,Potency,[4],inactive
same,Potency,[5],inactive
same,Potency,[6],inactive
same,Potency,[7],inactive
same,Potency,[8],inactive
same,Potency,[9],inactive
same,Potency,[11],inactive
same,Potency,[12],inactive
same,Potency,[20],inactive
same,Potency,[13],inactive
same,Potency,[14],inactive
same,Potency,[15],inactive
same,Potency,[16],inactive
same,Potency,[17],inactive
same,Potency,[18],inactive
same,Potency,[19],inactive
CCc1cccc(C)c1,Potency,[1],inactive
same,Potency,[2],inactive
same,max response,[3],-0.877%
same,Potency,[4],inactive
same,Potency,[5],inactive
same,Potency,[6],inactive
same,Potency,[7],inactive
same,Potency,[8],inactive
same,Potency,[9],inactive
same,Potency,[10],inactive
same,Potency,[11],inactive
same,Potency,[20],inactive
same,Potency,[13],inactive
same,Potency,[14],inactive
same,Potency,[15],inactive
same,Potency,[16],inactive
same,Potency,[17],inactive
same,Potency,[18],inactive
same,Potency,[19],inactive
CCCC(O)C(O)CO (configuration not stated),Potency,[1],inactive
same,Potency,[2],inactive
same,max response,[3],4.32%
same,Potency,[4],inactive
same,Potency,[5],inactive
same,Potency,[6],inactive
same,Potency,[7],inactive
same,Potency,[8],inactive
same,Potency,[9],inactive
same,Potency,[10],inactive
same,Potency,[11],inactive
same,Potency,[12],inactive
same,Potency,[13],inactive
same,Potency,[14],inactive
same,Potency,[15],inactive
same,Potency,[16],inactive
same,Potency,[17],inactive
same,Potency,[19],inactive
Cn1cnc2ncnc(N)c21,Potency,[1],inactive
same,Potency,[2],inactive
same,max response,[3],11.2%
same,Potency,[4],inactive
same,Potency,[5],inactive
same,Potency,[6],inactive
same,Potency,[7],inactive
same,Potency,[8],inactive
same,Potency,[9],inactive
same,Potency,[10],inactive
same,Potency,[20],inactive
same,Potency,[13],inactive
same,Potency,[14],inactive
same,Potency,[15],inactive
same,Potency,[16],inactive
same,Potency,[17],inactive
same,Potency,[19],inactive
Clc1cccnc1,Potency,[1],inactive
same,Potency,[2],inactive
same,max response,[3],0.202%
same,Potency,[4],inactive
same,Potency,[5],inactive
same,Potency,[6],inactive
same,Potency,[7],inactive
same,Potency,[8],inactive
same,Potency,[9],inactive
same,Potency,[10],inactive
same,Potency,[12],inactive
same,Potency,[20],inactive
same,Potency,[13],inactive
same,Potency,[14],inactive
same,Potency,[15],inactive
same,Potency,[16],inactive
same,Potency,[17],inactive
same,Potency,[18],inactive
same,Potency,[19],inactive
CC(C)=C1CC[C@@H](C)CC1=O,Potency,[1],inactive
same,Potency,[2],inactive
same,max response,[3],0.14%
same,Potency,[4],inactive
same,Potency,[5],inactive
same,Potency,[6],inactive
same,Potency,[7],inactive
same,Potency,[8],inactive
same,Potency,[9],inactive
same,Potency,[10],inactive
same,Potency,[20],inactive
same,Potency,[13],inactive
same,Potency,[14],inactive
same,Potency,[15],inactive
same,Potency,[16],inactive
same,Potency,[17],inactive
same,Potency,[18],inactive
same,Potency,[19],inactive
SCCCCCCCCS,Potency,[1],inactive
same,Potency,[2],inactive
same,max response,[3],9.16%
same,Potency,[4],inactive
same,Potency,[5],19.5 µM (active)
same,Potency,[6],inactive
same,Potency,[7],19.5 µM (active)
same,Potency,[8],19.5 µM (active)
same,Potency,[9],inactive
same,Potency,[10],inactive
same,Potency,[11],inactive
same,Potency,[12],19.5 µM (active)
same,Potency,[13],inactive
same,Potency,[14],inactive
same,Potency,[15],inactive
same,Potency,[16],inactive
same,Potency,[17],inactive
same,Potency,[19],inactive
CCN=c1cc2oc3cc(NCC)c(C)cc3c(-c3ccccc3C(=O)OCC)c-2cc1C,Potency,[1],8.68 µM (active) and 6.17 µM (active)
same,Potency,[2],24.5 µM (active) and 21.9 µM (active)
same,Potency,[3],614 nM (active) and 550 nM (active)
same,Potency,[4],12.3 µM (active) and 11 µM (active)
same,Potency,[5],10.9 µM (active) and 6.17 µM (active)
same,Potency,[6],43.5 µM (active) and 21.9 µM (active)
same,Potency,[7],19.4 µM (active) and 5.49 µM (active)
same,Potency,[8],21.8 µM (active) and 6.17 µM (active)
same,Potency,[9],inactive
same,Potency,[10],10.9 µM (active) and 11 µM (active)
same,Potency,[12],21.8 µM (active)
same,Potency,[20],10.9 µM (active) and 9.77 µM (active)
same,Potency,[13],43.5 µM (active) and 24.5 µM (active)
same,Potency,[14],2.45 µM (active) and 1.74 µM (active)
same,Potency,[15],17.3 µM (active) and 17.4 µM (active)
same,Potency,[16],10.9 µM (active) and 11 µM (active)
same,Potency,[17],inactive
same,Potency,[18],21.8 µM (active) and 6.92 µM (active)
same,Potency,[19],8.6 µM (active) and 10.9 µM (active)
O=C(O)CC(=O)O,Potency,[1],inactive
same,Potency,[2],inactive
same,max response,[3],11.5%
same,Potency,[4],inactive
same,Potency,[5],inactive
same,Potency,[6],inactive
same,Potency,[7],inactive
same,Potency,[8],inactive
same,Potency,[9],inactive
same,Potency,[10],inactive
same,Potency,[11],inactive
same,Potency,[20],inactive
same,Potency,[13],inactive
same,Potency,[14],inactive
same,Potency,[15],inactive
same,Potency,[16],inactive
same,Potency,[17],inactive
same,Potency,[18],inactive
same,Potency,[19],inactive
COc1cccc(OC)c1O,Potency,[1],inactive
same,Potency,[2],inactive
same,max response,[3],8.86%
same,Potency,[4],inactive
same,Potency,[5],inactive
same,Potency,[6],inactive
same,Potency,[7],inactive
same,Potency,[8],inactive
same,Potency,[9],inactive
same,Potency,[10],inactive
same,Potency,[11],inactive
same,Potency,[12],inactive
same,Potency,[13],inactive
same,Potency,[14],inactive
same,Potency,[15],inactive
same,Potency,[16],inactive
same,Potency,[17],inactive
same,Potency,[18],inactive
same,Potency,[19],inactive
O=C1OC(=O)c2cccc3cccc1c23,Potency,[1],inactive
same,Potency,[2],inactive
same,max response,[3],-9.96%
same,Potency,[4],inactive
same,Potency,[5],inactive
same,Potency,[6],inactive
same,Potency,[7],inactive
same,Potency,[8],inactive
same,Potency,[9],inactive
same,Potency,[10],inactive
same,Potency,[12],inactive
same,Potency,[20],inactive
same,Potency,[13],inactive
same,Potency,[14],inactive
same,Potency,[15],inactive
same,Potency,[16],inactive
same,Potency,[17],inactive
same,Potency,[18],inactive
same,Potency,[19],inactive
O=CC1CC1,Potency,[1],inactive
same,Potency,[2],inactive
same,max response,[3],12%
same,Potency,[4],inactive
same,Potency,[5],inactive
same,Potency,[6],inactive
same,Potency,[7],inactive
same,Potency,[8],inactive
same,Potency,[9],inactive
same,Potency,[10],inactive
same,Potency,[11],inactive
same,Potency,[20],inactive
same,Potency,[13],inactive
same,Potency,[14],inactive
same,Potency,[15],inactive
same,Potency,[16],inactive
same,Potency,[17],inactive
same,Potency,[18],inactive
same,Potency,[19],inactive
